Measured values reported in PubChem BioAssay AID1159580 (chemical genetic matrix, 2015).
Several values for one entry are separate records, joined by “and”; a condition that tells them apart may be missing. Identical values can stand only once. Among all 5,500 compounds or so, about 2,000 (36%) were called active. Inconclusive results (about 18%) are left out. No stated cut-off is given here; in the data, active means normalized growth mostly below about 0.91 (no sharp cut-off); inconclusive means no clear call, values can overlap the other calls; inactive means mostly above about 0.92. This is one part of the list.

Experiment: chemical genetic growth profiling, strain panel (AID 1159580);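 further: tested at 20 µM; growth read once vehicle control cultures reached saturation at 30 °C; 1 = growth at the plate median or of vehicle wells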
Details: S. cerevisiae deletion strains, growth OD

Measured: normalized growth

CCC(=O)OCC(=O)C1(OC(=O)CC)C(C)CC2C3CCC4=CC(=O)C=CC4(C)C3(Cl)C(O)CC21C (stereo unspecified)
inactive: locus YAL021C, strain ccr4, stronger effect = lower value 0.99 | locus YAL026C, strain drs2, stronger effect = lower value 1 | locus YAL030W, strain snc1, stronger effect = lower value 0.999 | locus YBL061C, strain skt5, stronger effect = lower value 0.98 | locus YBR009C, strain hhf1, stronger effect = lower value 0.996 | locus YBR021W, strain FUR4, stronger effect = lower value 1.04 | locus YBR023C, strain chs3, stronger effect = lower value 0.979 | locus YBR171W, strain sec66, stronger effect = lower value 0.963 | locus YBR229C, strain ROT2, stronger effect = lower value 1.02 | locus YBR231C, strain swc5, stronger effect = lower value 0.972 | locus YBR279W, strain paf1, stronger effect = lower value 0.99 | locus YCL011C, strain gbp2, stronger effect = lower value 1 | locus YCL016C, strain dcc1, stronger effect = lower value 1.01 | locus YCL029C, strain bik1, stronger effect = lower value 0.993 | locus YCL061C, strain MRC1, stronger effect = lower value 0.991 | locus YCL069W, strain vba3, stronger effect = lower value 0.977 | locus YCR088W, strain abp1, stronger effect = lower value 0.993 | locus YDL005C, strain med2, stronger effect = lower value 0.97 | locus YDL035C, strain GPR1, stronger effect = lower value 1.03 | locus YDL040C, strain nat1, stronger effect = lower value 0.973 | locus YDL074C, strain BRE1, stronger effect = lower value 1.03 | locus YDL101C, strain DUN1, stronger effect = lower value 1.01 | locus YDL185W, strain tfp1, stronger effect = lower value 0.998 | locus YDL192W, strain arf1, stronger effect = lower value 0.997 | locus YDR001C, strain nth1, stronger effect = lower value 0.989 | locus YDR069C, strain doa4, stronger effect = lower value 0.959 | locus YDR101C, strain arx1, stronger effect = lower value 0.969 | locus YDR137W, strain rgp1, stronger effect = lower value 0.932 | locus YDR150W, strain NUM1, stronger effect = lower value 1.01 | locus YDR159W, strain sac3, stronger effect = lower value 0.959 | locus YDR162C, strain NBP2, stronger effect = lower value 1.04 | locus YDR195W, strain ref2 0.975 | locus YDR297W, strain sur2, stronger effect = lower value 0.979 | locus YDR318W, strain mcm21, stronger effect = lower value 0.993 | locus YDR334W, strain swr1, stronger effect = lower value 0.991 | locus YDR335W, strain msn5, stronger effect = lower value 0.966 | locus YDR388W, stronger effect = lower value 0.99 | locus YDR392W, strain spt3, stronger effect = lower value 1.03 | locus YDR502C, strain sam2, stronger effect = lower value 0.994 | locus YEL003W, strain gim4, stronger effect = lower value 0.973 | locus YEL037C, strain rad23, stronger effect = lower value 0.975 | locus YEL061C, strain CIN8 (second series), stronger effect = lower value 0.975 | locus YEL061C, strain CIN8, stronger effect = lower value 1.01 | locus YER015W, strain faa2, stronger effect = lower value 0.986 | locus YER016W, strain bim1, stronger effect = lower value 0.996 | locus YER110C, stronger effect = lower value 0.984 | locus YER111C, strain swi4, stronger effect = lower value 0.967 | locus YER155C, strain BEM2 (second series), stronger effect = lower value 0.995 | locus YER155C, strain BEM2, stronger effect = lower value 1.01 | locus YER167W, strain BCK2, stronger effect = lower value 1.02 | locus YFR010W, strain ubp6, stronger effect = lower value 0.957 | locus YGL078C, strain dbp3, stronger effect = lower value 0.99 | locus YGL086W, strain mad1, stronger effect = lower value 0.989 | locus YGL167C, strain pmr1, stronger effect = lower value 0.948 | locus YGL173C, strain kem1, stronger effect = lower value 0.952 | locus YGL227W, strain vid30, stronger effect = lower value 0.983 | locus YGL240W, strain doc1, stronger effect = lower value 0.974 | locus YGL248W, strain PDE1, stronger effect = lower value 1.02 | locus YGL253W, strain hxk2, stronger effect = lower value 0.926 | locus YGR135W, strain pre9, stronger effect = lower value 1 | locus YGR229C, strain SMI1, stronger effect = lower value 1.03 | locus YGR252W, strain gcn5, stronger effect = lower value 1.02 | locus YHR013C, strain ard1, stronger effect = lower value 0.987 | locus YHR027C, strain rpn1, stronger effect = lower value 0.999 | locus YHR030C, strain SLT2, stronger effect = lower value 1.01 and 1.11 | locus YHR079C, strain IRE1 (second series), stronger effect = lower value 0.985 | locus YHR079C, strain IRE1, stronger effect = lower value 1.05 | locus YHR094C, strain hxt1, stronger effect = lower value 0.989 | locus YHR129C, strain ARP1, stronger effect = lower value 1.02 | locus YHR142W, strain chs7, stronger effect = lower value 0.913 | locus YHR200W, strain rpn10, stronger effect = lower value 0.99 | locus YIL066C, strain RNR3, stronger effect = lower value 1.03 | locus YIL073C, strain SPO22, stronger effect = lower value 1.01 | locus YIL125W, strain kgd1, stronger effect = lower value 0.99 | locus YIR030C, strain dcg1, stronger effect = lower value 0.984 | locus YJL092W, strain hpr5, stronger effect = lower value 0.978 | locus YJL095W, strain BCK1 (second series), stronger effect = lower value 0.982 | locus YJL095W, strain BCK1, stronger effect = lower value 1.02 and 1.04 | locus YJL115W, strain asf1, stronger effect = lower value 0.973 | locus YJL129C, strain trk1, stronger effect = lower value 0.922 | locus YJL134W, strain LCB3, stronger effect = lower value 1.01 | locus YJL154C, strain vps35, stronger effect = lower value 0.965 | locus YJL164C, strain tpk1, stronger effect = lower value 1.01 | locus YJL166W, strain qcr8, stronger effect = lower value 0.947 | locus YJL168C, strain set2, stronger effect = lower value 0.991 | locus YJL187C, strain SWE1 (second series), stronger effect = lower value 1
